PubChem BioAssay (EPA / NIEHS)
Results filed as inconclusive are left out. Calls of active or inactive are those of the source. How the source made its calls, unless noted: active means hit-call score of the fitted dose curve at least 0.9, where 1 is the maximum; inactive means score below 0.9.

Tests used:
[1] = target: Cellular tumor antigen p53 (Homo sapiens) (UniProt P04637); assay: TOX21_p53_BLA_p2_ratio: Tox21 HCT-116 p53 Agonism Beta-lactamase Assay, Ratio, Phase 2 (AID 2283592; active means hit-call score of the fitted dose curve at least 0.9, where 1 is the maximum)
Cellular tumor antigen p53 (Homo sapiens), sequence (P04637 whole entry, looked up): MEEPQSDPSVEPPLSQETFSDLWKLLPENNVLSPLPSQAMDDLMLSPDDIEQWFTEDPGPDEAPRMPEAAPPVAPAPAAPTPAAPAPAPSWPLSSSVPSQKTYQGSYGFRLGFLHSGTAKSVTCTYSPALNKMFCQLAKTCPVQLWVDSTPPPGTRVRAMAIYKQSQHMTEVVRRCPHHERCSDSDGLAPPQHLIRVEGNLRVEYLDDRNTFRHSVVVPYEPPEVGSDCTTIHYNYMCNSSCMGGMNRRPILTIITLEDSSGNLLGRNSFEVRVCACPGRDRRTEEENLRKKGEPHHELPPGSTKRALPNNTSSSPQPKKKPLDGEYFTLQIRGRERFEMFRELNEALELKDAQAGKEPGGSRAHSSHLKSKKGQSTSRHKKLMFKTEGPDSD
How it was run: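 First, HCT116 reporter cells settle for 5 h at 37C. Next, DMSO compound solutions are pinned in (217-fold dilution) and left 16 h. Finally, CCF4-AM substrate is loaded 2 h at room temperature and the 460/530 nm ratio read.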

[2] = target: Cellular tumor antigen p53 (Homo sapiens) (UniProt P04637); assay: TOX21_p53_BLA_p3_ratio: Tox21 HCT-116 p53 Agonism Beta-lactamase Assay, Ratio, Phase 3 (AID 2283596; active means hit-call score of the fitted dose curve at least 0.9, where 1 is the maximum)
How it was run: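 Cells were seeded at 4000/well, rested 5 h at 37C, then dosed with DMSO compound solutions (217-fold dilution) for 16 h. CCF4-AM substrate was loaded for 2 h at room temperature, and the 460/530 nm emission ratio was fitted for gain of signal versus DMSO.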

[3] = target: Cellular tumor antigen p53 (Homo sapiens) (UniProt P04637); assay: TOX21_p53_BLA_p5_ratio: Tox21 HCT-116 p53 Agonism Beta-lactamase Assay, Ratio, Phase 5 (AID 2283599; active means hit-call score of the fitted dose curve at least 0.9, where 1 is the maximum)
How it was run: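 HCT-116 p53-bla cells (4000/well) plated 5 h, dosed with compound (217-fold DMSO dilution) for 16 h at 37 C; CCF4-AM substrate 2 h at room temperature. Activity is the 460/530 nm emission ratio (405 nm excitation), fitted in gain-of-signal direction versus DMSO.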

[4] = TOX21_p53_BLA_p5_viability: Viability Assessment in the Tox21 HCT-116 p53 Agonism Beta-lactamase Assay, Phase 5 (AID 2283600; active means hit-call score of the fitted dose curve at least 0.9, where 1 is the maximum)
How it was run: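 Decreased CellTiter-Glo luminescence denotes lost viability. Exposure: 16 h at 37C, 5% CO2, with compounds from DMSO stocks diluted 217-fold in wells of 4000 cells.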

[5] = target: Cellular tumor antigen p53 (Homo sapiens) (UniProt P04637); assay: TOX21_p53_BLA_p4_ratio: Tox21 HCT-116 p53 Agonism Beta-lactamase Assay, Ratio, Phase 4 (AID 2283601; active means hit-call score of the fitted dose curve at least 0.9, where 1 is the maximum)
How it was run: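 HCT-116 p53 beta-lactamase reporter cells (4000/well) preincubated 5 h, then compound (217-fold dilution of DMSO stock) for 16 h at 37C. CCF4-AM substrate added 2 h at room temperature; 460/530 nm emission ratio fitted upward versus DMSO.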

[6] = CCTE_Shafer_MEA_dev_firing_rate_mean: CCTE's Neural Network Formation Assay for Mean Firing Rate, Shafer Lab (AID 2284031)
How it was run: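 Spike frequency (spikes/recording length, averaged over active electrodes) was recorded on days 5, 7, 9 and 12 and collapsed to AUC; rat cortical cultures received compound continuously over 12 days of network development.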

[7] = CCTE_Shafer_MEA_dev_per_burst_spike_percent: CCTE's Neural Network Formation Assay for Percent of Spikes in a Burst, Shafer Lab (AID 2284032);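 further: fitted as a decrease in burst spike percentage below DMSO baseline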
How it was run: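 Value is trapezoidal AUC over recordings on days 5, 7, 9 and 12 of the well-mean fraction of spikes falling in single-electrode bursts; rat cortical cultures exposed continuously from plating, treatment renewed DIV 5 and 9, fitted downward against DMSO.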

[8] = CCTE_Shafer_MEA_dev_active_electrodes_number: CCTE's Neural Network Formation Assay for Number of Active Electrodes, Shafer Lab (AID 2284040; active means hit-call score of the fitted dose curve at least 0.9, where 1 is the maximum;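 further: potency for loss of active electrodes versus DMSO so lower counts are hits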)
How it was run: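 Counts electrodes per well firing at least 5 spikes/min, recorded on days 5, 7, 9 and 12 in rat cortical cultures dosed continuously from plating (treatment refreshed DIV 5, 9). Value is the area under the curve over recordings, fitted downward relative to DMSO.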

[9] = CCTE_Shafer_MEA_dev_bursting_electrodes_number: CCTE's Neural Network Formation Assay for Number of Bursting Electrodes, Shafer Lab (AID 2284043; active means hit-call score of the fitted dose curve at least 0.9, where 1 is the maximum;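 further: potency is for loss of bursting electrodes relative to DMSO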)
How it was run: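 Rat cortical primary neurons, 48-well MEA, 16 electrodes/well; dosing DIV 0–12, re-dosed with full media change DIV 5, 9. Recordings DIV 5/7/9/12, AxIS adaptive spike detector; bursting electrode = ≥1 burst/2 min. AUC across days; loss of signal vs DMSO.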

[10] = CCTE_Shafer_MEA_dev_per_burst_interspike_interval: CCTE's Neural Network Formation Assay for Burst Interspike Interval, Shafer Lab (AID 2284044)
How it was run: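 Primary rat cortical neurons on 48-well MEA plates, exposed from day 0 through day 12, treatment renewed at DIV 5 and 9. Within-burst interspike interval recorded days 5, 7, 9, 12, well-averaged, summarised as AUC; negative fit versus DMSO.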

[11] = CCTE_Shafer_MEA_dev_burst_duration_mean: CCTE's Neural Network Formation Assay for Mean Burst Duration, Shafer Lab (AID 2284045)
How it was run: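 Rat cortical cultures, 1.5 x 10^5 cells/well with laminin drop; continuous dosing days 0–12, media plus treatment refreshed DIV 5, 9. AxIS adaptive spike detection; mean single-electrode burst duration, AUC over four recordings, negative direction vs DMSO.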

[12] = CCTE_Shafer_MEA_dev_interburst_interval_mean: CCTE's Neural Network Formation Assay for Mean Interburst Interval, Shafer Lab (AID 2284046);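 further: well-mean interburst interval of bursting electrodes as AUC over four recording days; curve fitted for decrease in interburst interval relative to DMSO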
How it was run: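 Developing rat cortical networks on 48-well MEAs receive compound from the day of plating. Burst intervals from each active electrode are averaged per well, and AUC over the recording days is fitted in the negative direction against DMSO.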

[13] = CCTE_Shafer_MEA_dev_inter_network_spike_interval_mean: CCTE's Neural Network Formation Assay for Mean Inter-network Spike Interval, Shafer Lab (AID 2284047)
How it was run: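 Rat cortical cultures, 1.5 x 10^5 cells/well on 48-well MEA plates; continuous exposure days 0–12, medium and compound refreshed DIV 5, 9. Mean time between consecutive network-spike peaks; AUC across DIV 5/7/9/12; DMSO baseline, negative fitting direction.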

[14] = CCTE_Shafer_MEA_dev_network_spike_number: CCTE's Neural Network Formation Assay for Number of Network Spikes, Shafer Lab (AID 2284048);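 further: synchronized bursts across electrodes counted on days 5 7 9 12 and integrated as AUC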
How it was run: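 Rat cortical primary cultures on 48-well MEA (16 electrodes/well); continuous exposure DIV 0–12, full medium and treatment exchange DIV 5, 9. Readout: network spike count, AxIS adaptive detection, recordings DIV 5/7/9/12 collapsed to AUC; loss-of-signal fit, DMSO baseline.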

[15] = CCTE_Shafer_MEA_dev_network_spike_peak: CCTE's Neural Network Formation Assay for Mean Number of Electrodes in Network Spike, Shafer Lab (AID 2284049)
How it was run: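 Network-spike peak electrode count from recordings on days 5, 7, 9 and 12 was combined as trapezoidal area under the curve. Rat cortical cultures were treated continuously from plating, with compound renewed at each feed (DIV 5, 9); fits versus DMSO.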

[16] = CCTE_Shafer_MEA_dev_spike_duration_mean: CCTE's Neural Network Formation Assay for Mean Spike Duration, Shafer Lab (AID 2284051);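 further: mean network spike duration pooled as area under curve over DIV 5 to 12 recordings; potency for a decrease in mean network spike duration versus DMSO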
How it was run: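 Readout is the average length of network spikes, clustered firing across electrodes, summed over DIV 5, 7, 9 and 12 as area under the curve. Neurons from rat cortex developed networks on MEA plates under continuous 12-day exposure.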

[17] = CCTE_Shafer_MEA_dev_network_spike_duration_std: CCTE's Neural Network Formation Assay for Standard Deviation of Network Spike Duration, Shafer Lab (AID 2284052);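 further: area under curve of spike duration SD across recording days 5 to 12; hits are decreases in network spike duration SD versus DMSO vehicle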
How it was run: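 Read-out is the trapezoidal area-under-the-curve across recordings made on days 5, 7, 9 and 12, fitted in the negative direction against DMSO baseline. Neurons were primary rat cortical cells treated from day 0, with treatment renewed at each feed.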

[18] = CCTE_Shafer_MEA_dev_per_network_spike_spike_number_mean: CCTE's Neural Network Formation Assay for Mean Number of Spikes in a Network Spike, Shafer Lab (AID 2284053)
How it was run: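 Continuous twelve-day exposure of developing rat cortical networks grown over 16 microelectrodes per well; spontaneous firing is captured at four time points, and the per-network-spike spike number is integrated over development by trapezoidal AUC.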

[19] = CCTE_Shafer_MEA_dev_per_network_spike_spike_percent: CCTE's Neural Network Formation Assay for Percent of Spikes in a Network Spike, Shafer Lab (AID 2284054)
How it was run: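 Read-out: percent of spikes falling in a 0.05 s window at network-spike peak, from spontaneous MEA recordings on days 5, 7, 9 and 12; trapezoidal AUC; loss of signal versus DMSO. Rat cortical cultures, compound present throughout.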

[20] = CCTE_Shafer_MEA_dev_AB: CCTE's Alamar Blue Assay for Cytotoxicity in the Neural Network Formation Assay, Shafer Lab (AID 2284083; active means hit-call score of the fitted dose curve at least 0.9, where 1 is the maximum;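 further: resazurin reduction fluorescence as viability of cultured neurons; twelve days of exposure from plating with re-dosing on DIV 5 and 9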)
How it was run: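 Fluorescent resazurin reduction serves as the viability read-out, with DMSO as negative control and baseline. Cells were primary rat cortical neurons grown on MEA plates and dosed from day 0 to day 12, treatment renewed on DIV 5 and 9.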

[21] = CCTE_Shafer_MEA_dev_mutual_information_norm: CCTE's Neural Network Formation Assay for Mutual Information Normalization, Shafer Lab (AID 2284091)
How it was run: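 Neurons from rat cortex were seeded at 1.5 x 10^5 cells/well onto PEI-coated MEAs in a laminin drop, then exposed to compound from day 0 for twelve days. Network recordings on four days gave mutual information, summarised by AUC relative to DMSO.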

[22] = CCTE_Shafer_MEA_dev_correlation_coefficient_mean: CCTE's Neural Network Formation Assay for Mean Correlation Coefficient, Shafer Lab (AID 2284093)
How it was run: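 Read-out: well-mean correlation coefficient of spike trains between electrode pairs, collapsed over four recording days as trapezoidal area-under-the-curve. Developing rat cortical neuron networks grown on MEAs received test chemical continuously from plating.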

[23] = CCTE_Mundy_HCI_Cortical_Synap_Neur_Matur_NeuriteSpotCountPerNeuriteLength: CCTE's Synaptogenesis and Neurite Maturation Assay in rat cortical cells for Neurite Spot Count per Neurite Length, Mundy Lab (AID 2284210)
How it was run: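 Read-out: synaptophysin puncta counted along MAP2-stained neurites, normalised to neurite length, by automated high-content imaging. Rat cortical cells; AraC DIV 5; chemical dosing DIV 7; termination DIV 12. DMSO baseline.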

[24] = CCTE_Mundy_HCI_Cortical_NOG_NeuriteLength: CCTE's Neurite Outgrowth Assay in rat cortical cells for Neurite Length, Mundy Lab (AID 2284213)
How it was run: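 First, rat primary cortical cells were plated and, 2 h later, given test chemical as a 1/10 dilution. Finally, βIII-tubulin immunostaining enabled automated imaging of neurite length.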

[25] = CCTE_Mundy_HCI_Cortical_Synap_Neur_Matur_NeuriteLength: CCTE's Synaptogenesis and Neurite Maturation Assay in rat cortical cells for Neurite Length, Mundy Lab (AID 2284214)
How it was run: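 Neurite length quantified by automated high-content imaging of MAP2, synaptophysin and Hoechst staining. Rat cortical cells received chemical from DIV 7 to DIV 12 […], glial growth arrested by AraC at DIV 5; DMSO baseline.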

[26] = CCTE_Mundy_HCI_Cortical_Synap_Neur_Matur_NeuriteSpotCountPerNeuron: CCTE's Synaptogenesis and Neurite Maturation Assay in rat cortical cells for Neurite Spot Count per Neuron Count, Mundy Lab (AID 2284215)
How it was run: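 Rat primary cortical cultures given AraC at DIV 5, dosed from DIV 7 to DIV 12 with media change. Fixed, stained for MAP2, synaptophysin and Hoechst; neurite-associated synaptophysin puncta per neuron quantified by high-content imaging versus DMSO.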

[27] = CCTE_Mundy_HCI_Cortical_Synap_Neur_Matur_SynapseCount: CCTE's Synaptogenesis and Neurite Maturation Assay in rat cortical cells for Synapse Count, Mundy Lab (AID 2284218)
How it was run: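 High-content imaging of synaptophysin puncta per MAP2-positive neuron (Hoechst nuclei) in rat cortical cells exposed DIV 7–12 after glial arrest with AraC at DIV 5; decrease relative to DMSO scored.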

[28] = CCTE_Mundy_HCI_hN2_NOG_NeuriteLength: CCTE's Neurite Outgrowth Assay in human hN2 cells for Neurite Length, Mundy Lab (AID 2284220; active means hit-call score of the fitted dose curve at least 0.9, where 1 is the maximum)
How it was run: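 Read-out is neurite length from high-content imaging of βIII-tubulin/Alexa Fluor-488-labelled neurons, referenced to DMSO controls.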

[29] = CCTE_Mundy_HCI_hN2_NOG_NeuronCount: CCTE's Neurite Outgrowth Assay in human hN2 cells for Neuron Count, Mundy Lab (AID 2284221; active means hit-call score of the fitted dose curve at least 0.9, where 1 is the maximum)
How it was run: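 Read-out is the number of betaIII-tubulin-positive neurons imaged by automated high-content analysis, with DMSO as negative control.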

[30] = CCTE_Mundy_HCI_Cortical_Synap_Neur_Matur_CellBodySpotCount: CCTE's Synaptogenesis and Neurite Maturation Assay in rat cortical cells for Cell Body Spot Count, Mundy Lab (AID 2284223)
How it was run: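 Primary rat cortical cultures, AraC added at DIV 5; dosed DIV 7 through DIV 12 […]. Fixed, stained for MAP2 and synaptophysin with Hoechst; cell body-associated synaptophysin puncta per neuron counted by high-content imaging, loss vs DMSO.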

[31] = CCTE_Mundy_HCI_Cortical_NOG_NeuronCount: CCTE's Neurite Outgrowth Assay in rat cortical cells for Neuron Count, Mundy Lab (AID 2284236; active means hit-call score of the fitted dose curve at least 0.9, where 1 is the maximum;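 further: neurons counted by imaging betaIII-tubulin and Hoechst stained cortical cells; cells exposed to compound for about 48 hours before fixation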)
How it was run: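 Read-out: neuron number by high-content imaging of betaIII-tubulin (Alexa Fluor-488) and Hoechst-labelled rat primary cortical cells.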

[32] = CCTE_Mundy_HCI_hNP1_Casp3_7: CCTE's Caspase-Glo 3/7 Assay in human neuroprogenitor cells for Apoptosis, Mundy Lab (AID 2284240)
How it was run: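 Luminescent caspase-3/7 readout, 26.5 h post-dose, in human neural progenitor cells from WA09 embryonic stem cells. Cells grew 40–44 h at 37 °C, 5% CO2 before chemical addition. Activity analysed as signal increase over DMSO baseline.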

Measured: AC50

CN1C(=O)CN=C(c2ccccc2)c2cc(Cl)ccc21
active: [7] 3.62 µM | [8] 15 µM | [9] 4.58 µM | [16] 3.06 µM | [19] 15 µM | [32] 23 µM
inactive: all other assays above
